According to PubChem BioAssay AID624040 (The Scripps Research Institute Molecular Screening Center, 2012):
Screen size: about 360,000 compounds; about 2,100 (0.58%) were called active. For the sample, actives were picked, then their nearest neighbours and some compounds at random. Values without a mark were called inactive.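 How the source made its calls: active means inhibition above a per-plate cutoff, the mean of that plate's test compounds plus 3 SD (cut at about 27% in these data); inactive means the rest.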

biological target: Muscarinic acetylcholine receptor M5 (Homo sapiens) (UniProt P08912); assay: human M5 muscarinic receptor antagonists, primary screen, CHO cells, Fluo-8 calcium fluorescence (AID 624040); conditions: CHO-hM5 cells, ACh EC80, at 3 µM, active compounds read high;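 further: 0% = acetylcholine EC80 with DMSO and 100% = DMSO without agonist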
Sequence (P08912 whole entry, looked up): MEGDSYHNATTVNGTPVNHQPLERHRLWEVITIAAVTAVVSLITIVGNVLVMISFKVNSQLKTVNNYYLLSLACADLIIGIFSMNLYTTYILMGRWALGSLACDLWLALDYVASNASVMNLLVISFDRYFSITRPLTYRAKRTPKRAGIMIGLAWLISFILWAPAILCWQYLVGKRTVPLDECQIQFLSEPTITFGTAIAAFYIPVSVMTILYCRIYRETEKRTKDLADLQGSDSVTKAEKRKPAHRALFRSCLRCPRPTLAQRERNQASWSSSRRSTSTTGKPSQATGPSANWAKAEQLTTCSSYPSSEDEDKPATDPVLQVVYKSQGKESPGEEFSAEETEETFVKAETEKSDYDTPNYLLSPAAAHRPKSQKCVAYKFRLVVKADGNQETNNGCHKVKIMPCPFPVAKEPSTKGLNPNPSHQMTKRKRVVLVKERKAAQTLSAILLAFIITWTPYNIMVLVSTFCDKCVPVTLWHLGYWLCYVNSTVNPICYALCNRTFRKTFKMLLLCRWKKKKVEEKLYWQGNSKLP

First: Cc1cccc(N(Cc2ccccc2)C(=O)c2cc(S(=O)(=O)N3CCOCC3)ccc2F)c1
Second: O=C(NCc1ccccc1)C1=C[C@H](C2CC2)C[C@H](OCc2ccc(CO)cc2)O1
The inhibition of the first is lower: 1.23% for the first, 8.59% for the second.

Compared with CN(C)C1CN(Cc2cn(Cc3ccccc3)nn2)S(=O)(=O)C1 (stereo not given), Cc1ccc(Cn2cc(CN3CC(N4CCN(C)CC4)CS3(=O)=O)nn2)cc1 (stereo not given) is lower in inhibition: 0.6% for the first, 0.4% for the second.

Going from COC(=O)c1c(-c2cccs2)csc1NC(=O)CSc1ncnc2sc(C)c(C)c12 to Cc1ccccc1NC(=O)Cc1nc(COC(=O)C(C)(C)Oc2ccc(Cl)cc2)cs1, the inhibition rises from -0.42% to 0.92%.

Compared with O=S(=O)(Nc1ccc(O)c2ccccc12)c1ccc(OC(F)(F)F)cc1, Cc1cccc(C)c1NC(=O)C(c1ccc(C(F)(F)F)cc1)n1c(=O)c(-c2ccco2)nc2ccccc21 (stereo not given) is lower in inhibition: 7.68% for the first, -5.75% for the second.

Going from O=C(c1ccc(F)cc1)N1CCC(C(=O)N2CCN(S(=O)(=O)c3ccccc3Br)CC2)CC1 to Cc1ccc(S(=O)(=O)N2CCCC(C(=O)N3CCN(C)CC3)C2)cc1 (stereo not given), the inhibition falls from 4.21% to -2.93%.

Compared with CCCCCc1c(-c2cccc(Br)c2)ncn1CCc1ccccc1OC, CCCCCc1c(-c2ccc(OC)c(OC)c2)ncn1CCc1ccccc1OC is higher in inhibition: -1.26% for the first, 15.1% for the second.

Going from CCOc1ccc(-n2c(SCC(=O)NC3CCS(=O)(=O)C3)nnc2-c2cccnc2)cc1 (stereo not given) to O=C(NC(=S)NC1CCS(=O)(=O)C1)c1cccc([N+](=O)[O-])c1 (stereo not given), the inhibition falls from 0.02% to -3.13%.

Compared with c1ccc(COc2ccccc2CNCc2cccnc2)cc1, O=C(NCc1ccccc1)C1=C[C@@H](C2CCCCC2)C[C@@H](OCc2ccc(CO)cc2)O1 is higher in inhibition: 6.7% for the first, 15.6% for the second.

First: COc1ccc(S(=O)(=O)N2CCCC(C(=O)N3CCN(C)CC3)C2)cc1C (stereo not given)
Second: CC[C@@H](C)[C@@H]1CN([C@@H](C)CN2CCC[C@H]2CN2C(N)=NC[C@H]2C(C)C)C(=N)N1CCc1ccc(Cl)c(Cl)c1
The inhibition of the first is higher: 10.1% for the first, -2.75% for the second.

Going from CC1=C(C)CC(C(=O)NNC(=O)c2csc3c2CCC(C(C)(C)C)C3)C(C(=O)O)C1 (stereo not given) to NC1=NC[C@@H](Cc2ccc(O)cc2)N1CC1CCCCC1, the inhibition rises from -0.27% to 9.28%.

First: CCc1c(Nc2ccccc2Cl)nc(N)[nH]c1=O
Second: C/C(=N\NC(=O)c1cccc([N+](=O)[O-])c1)c1cccnc1
The inhibition of the first is higher: 6.79% for the first, 0.74% for the second.

In the case of CN(Cc1cn(Cc2ccc(C(F)(F)F)cc2)nn1)C1CN(Cc2cn(Cc3ccc(C(F)(F)F)cc3)nn2)S(=O)(=O)C1 (stereo not given), the inhibition is reported as 28.6% (active).
For CCCCCc1c(Cc2ccccc2)ncn1CCc1ccccc1OC, the inhibition was 30.2% (active).
With c1ccc(C(=NNc2nc3ccccc3s2)c2ccccn2)cc1 the inhibition was 53.7% (active).
c1ccc2c(c1)CSc1sccc1C2=C1CCNCC1 was tested, and the inhibition was 99% (active).
CC(C)(C)[C@H]1C=C(C(=O)NCc2ccccc2)O[C@@H](OCc2ccc(CO)cc2)C1 was tested, and the inhibition was 27% (active).
With CC(=O)N1CCCc2cc(S(=O)(=O)N3CCCC(C(=O)N4CCN(c5cccc(Cl)c5)CC4)C3)ccc21 (stereo not given) the inhibition was 39.3% (active).
In the case of CC(C)CC(=O)NC(=S)NNC(=O)c1cccc([N+](=O)[O-])c1, the inhibition is reported as 32.7% (active).
For C[C@@H](CN1CCC[C@H]1CN1C(N)=NC[C@@H]1Cc1ccccc1)N1C[C@@H](Cc2ccccc2)N(CCCC2CCCC2)C1=N, the inhibition was 28.9% (active).
